Molecules are shown by their SMILES. About 79,000 compounds went through this panel and 15% of them were active in at least one assay; those are over-represented in the sample as a whole. Unmarked numbers belong to inactive results. Calls of active or inactive are those of the source. Rule as the data show it: active = growth inhibition above about 70%; inactive = the rest.

The nature of the first assay: NCI Yeast Anticancer Drug Screen. Data for the rad50 strain (AID 155).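 Also: 0% = growth of vehicle-only cultures of the same strain.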 The settings on record: S. cerevisiae rad50 strain growth inhibition; at 5.0 µM (retest, dose inferred, filed as 0.5); stronger effect = higher value. A digest of the protocol: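 Yeast carrying a defined DNA repair defect were exposed to test compounds, and growth was compared with vehicle-treated controls to give percent inhibition.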
Take `Nc1nc(Cl)cc(NCC2(CO)CC(CCCc3ccccc3)C2)n1` (stereo not drawn): the growth inhibition is 25%. Same read-out and setting: the value for `Nc1nc(-c2cc3cc(Cl)ccc3o2)cs1` was 47%. Still for that read-out and setting: with `O=C(N(c1ccc(Cl)cc1)c1ccc(Cl)cc1)C(Cl)(Cl)Cl` the figure was 20%.

For `NC(CSSCC(N)C(=O)Nc1ccc2ccccc2c1)C(=O)Nc1ccc2ccccc2c1` (stereo not drawn), the growth inhibition was 42%. The same measure, in the same setting: with `O=C/C=C/c1cc([N+](=O)[O-])ccc1Cl` the figure was -138%. Same read-out and setting: with `COc1cc(C(c2cc3c(cc2OC(C)=O)OCO3)C(C(C)=O)C(C)=O)cc(OC)c1OC(C)=O` (stereo not drawn) the figure was 7%. Still for that read-out and setting: with `CCCCc1ccc(Nc2nc(N)c3[nH]cnc3n2)cc1` the figure was 19%; with `O=C(O)/C=C/C(=O)Nc1cccc2ccccc12`, 40%; with `Cc1cc(O)c(C(=O)/C=C/c2ccnc3ccccc23)c(=O)o1`, -7%. As for `ONC1=Nc2ccccc2OCc2cc(Br)c(Br)cc2COc2ccccc2N=C1NO`, the growth inhibition is 22%. On the same count and under the same terms, with `NNC(=O)c1ccc(N)cc1O` the figure was -1%; with `O=C(N/C(=C\c1ccc2c(c1)OCO2)c1nc2ccccc2s1)c1ccccc1`, 19%; with `CC1=NN(C(=O)c2ccncc2)C(=O)C1N=Nc1ccc(C)c([N+](=O)[O-])c1` (stereo not drawn), 10%. On the same count and under the same terms, the value for `COc1ccc2nc3cc(Cl)ccc3c(Nc3nccs3)c2c1` was 14%; that for `S=C(S)NCCN1CCNCC1` was 9%. With `ClCc1nc2ccccc2c2ccccc12`, the growth inhibition is 15%. The same measure, in the same setting: the value for `ClC1=C(Cl)C(Cl)(C(Cl)(Cl)Cl)C(Cl)=C1Cl` was 99% (active); that for `FC(F)(F)COP1(OCC(F)(F)F)=NP(OCC(F)(F)F)(OCC(F)(F)F)=NP(c2ccccc2)(c2ccccc2)=N1` was 0%. Same read-out and setting: the value for `CC(C)c1c(P(=O)(c2ccccc2)c2ccccc2)n(C)c2ccccc12` was 36%.

Turning to `CN(CCC1CCCCC1)CCC1CCCCC1`, the growth inhibition is 21%. The same measure, in the same setting: the value for `Cc1nc(Cl)nc(N)c1[N+](=O)[O-]` was 2%; that for `Nc1ccc2[nH]c3ccccc3c2c1` was -4%. On to `COc1ccc(NC(=O)CSC(N)=O)cc1`, for which the growth inhibition is 5%.

The assay is the same for the next values; noted with them: S. cerevisiae rad50 strain growth inhibition; at 50.0 µM (retest, dose inferred, filed as 5.0); stronger effect = higher value.
`CCC(c1ccccc1)N1C(=O)c2ccccc2S1(=O)=O` (stereo not drawn): the growth inhibition is -3%. With `Cc1ccc2cc3ccccc3c(-c3ccccc3)c2c1`, the growth inhibition is -3%. Same read-out and setting: with `CC(=O)Oc1ccc(C)cc1C(C)(C)C` the figure was 0%. Same read-out and setting: the value for `CCCCCCCCCCC[N+](C)(C)CCCCCC[N+](C)(C)CCCCCCCCCCC` was 98% (active); that for `CCN(CC)CCCNc1nc(NCCCN(CC)CC)c2nc(-c3ccccc3)c(-c3ccccc3)nc2n1` was 93% (active); that for `O=[N+]([O-])c1cnc(Sc2cncc[n+]2[O-])s1` was 99% (active). As for `O=c1[nH]c(=O)c2cc([N+](=O)[O-])cc([N+](=O)[O-])c2[nH]1`, the growth inhibition is 75% (active). The same measure, in the same setting: with `O=C(NC(=O)C(F)(F)F)Nc1ccc(Cl)cc1` the figure was 0%; with `O=[N+]([O-])c1ccc(S)c(Cl)c1`, 95% (active); with `CS(=O)(=O)n1c(C(O)c2ccccc2)nc2ccccc21` (stereo not drawn), 4%. Still for that read-out and setting: the value for `O=C(NCc1ccccc1)C1C(=O)N(Cc2ccccc2)C(=O)/C1=N/O` (stereo not drawn) was -1%. On the same count and under the same terms, with `C[n+]1c(/C=C/c2ccccc2Cl)sc2ccccc21` the figure was 96% (active); with `CC(=O)c1ccc(Cl)c(N=Cc2cc(Br)ccc2O)c1`, 77% (active); with `O=C(c1ccc(Cl)cc1)c1ccc([N+](=O)[O-])cc1`, -4%. Turning to `Nc1ccc2c(c1)[nH]c(=O)c1cc(Cl)c(Cl)cc12`, the growth inhibition is 94% (active). For the compound `COc1ccc(C2CC(c3c(O)ccc4ccccc34)=NN2)cc1OC` (stereo not drawn), the growth inhibition was 97% (active).

On to `CC[N+]1(C)CCC(O)(c2ccc(Cl)c(Cl)c2)C(C(=O)c2ccc(Cl)c(Cl)c2)C1` (stereo not drawn), for which the growth inhibition is 99% (active). Still for that read-out and setting: with `Nc1nc(Cl)cc(NCC2(CO)CC(CCCc3ccccc3)C2)n1` (stereo not drawn) the figure was 26%; with `Nc1nc(-c2cc3cc(Cl)ccc3o2)cs1`, 75% (active). `O=C(N(c1ccc(Cl)cc1)c1ccc(Cl)cc1)C(Cl)(Cl)Cl`: the growth inhibition was 68%.

`NC(CSSCC(N)C(=O)Nc1ccc2ccccc2c1)C(=O)Nc1ccc2ccccc2c1` (stereo not drawn): the growth inhibition is 98% (active). For `O=C/C=C/c1cc([N+](=O)[O-])ccc1Cl`, the growth inhibition was 77% (active). Still for that read-out and setting: with `COc1cc(C(c2cc3c(cc2OC(C)=O)OCO3)C(C(C)=O)C(C)=O)cc(OC)c1OC(C)=O` (stereo not drawn) the figure was 18%; with `CCCCc1ccc(Nc2nc(N)c3[nH]cnc3n2)cc1`, 35%. Still for that read-out and setting: with `O=C(O)/C=C/C(=O)Nc1cccc2ccccc12` the figure was 40%.

(Values after PubChem BioAssay (NCI).)
